# Experimental data published in PubChem BioAssay (NCATS).
# Records with an inconclusive call do not appear. Values without a mark were called inactive. The source made the active and inactive calls. The call rests on the fitted dose curve; in most records, active means well fitted inhibition curve with a large enough effect; inconclusive means small, poorly fitted or top-dose-only effect; inactive means flat fitted curve, though single readings scatter.
# Target: Calcium and integrin-binding protein 1 (Homo sapiens) (UniProt Q99828)
# Assay: Primary qHTS for Identification of Calcium Integrin Binding Protein 1 (CIB1) Competitor (AID 1508620); further: top concentration of the series differs between compounds
# Conditions: CIB1-GST / FITC-alphaIIb peptide fluorescence polarization; series mostly up to 114 µM; activity change, negative = inhibition: at the top concentration
# Procedure, shortened: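 Fluorescence polarization competition: GST-tagged CIB1 (1 uM final) preincubated with compound 15 min at room temperature, then FITC-labelled alphaIIb peptide (100 nM final) added. After 15 min at room temperature, polarization read at Ex 480/Em 540.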
# On the % scale 0 is the no-effect control and ±100 the full control effect.
# Sequence of Calcium and integrin-binding protein 1 (Homo sapiens) (Q99828 whole entry, looked up): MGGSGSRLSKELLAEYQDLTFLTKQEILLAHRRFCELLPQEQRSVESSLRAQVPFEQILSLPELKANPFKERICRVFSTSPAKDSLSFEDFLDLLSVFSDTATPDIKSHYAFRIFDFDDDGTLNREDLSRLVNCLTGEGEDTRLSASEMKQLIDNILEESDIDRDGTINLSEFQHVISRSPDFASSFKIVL
Structure (SMILES),Potency,"activity change, negative = inhibition [%]"
O=C1Nc2ccccc2/C1=C/c1cc(Cl)c(O)c(Cl)c1,inactive,–
Fc1cc(F)cc(Nc2nc(NC3CCCC3)nc(C3CO3)n2)c1 (stereo not given),–,-3.61
O=C1CCCC2=C1C(c1[nH]ncc1Cl)N=C(Nc1nc3cc([S+](=O)([O-])N4CCOCC4)ccc3o1)N2 (stereo not given),–,-6.32
O=C(Nc1ccc2c(c1)CCC2)Nc1nnc(-c2ccncc2)s1,–,0.762
Cn1nnnc1Sc1ncnc2scc(-c3cccc(S(C)(=O)=O)c3)c12,–,-1.91
Cc1ccc2nc3sc(C(=O)NC4CCCCC4)cc3cc2c1,–,3.64
Cc1cc2c(s1)c1cnn(Cc3cccc(C)c3F)c(=O)c1n2C,–,4.39
COc1ccccc1-c1ncc(C)c(NCc2ccc(-c3cccnc3)cc2)n1,–,-1.16
COc1ccc(C2Nc3ccccc3C(=O)N2Cc2ccc3c(c2)OCO3)cc1COc1c(C)cc(NC(C)=O)cc1C (stereo not given),–,-1.89
COc1ccc(-c2nnc3n2N=C(c2cc(OC)ccc2OC)CS3)c(OC)c1,–,-1.15
Nc1ccccc1S(=O)(=O)Nc1cccc2cccnc12,–,-8.97
COc1ccc(C(=O)Oc2ccc(-c3nc4ccccc4[nH]3)cc2)cc1OC,–,0.0791
Cc1cccc(-n2cnc3cc(C(=O)NC4CCCCC4)ccc32)c1,–,-5.83
COc1ccc(-c2nnc3n2N=C(c2ccccc2OC)CS3)cc1OC,–,-5.83
O=[S+]([O-])(c1c(F)cccc1F)N1CCN([S+](=O)([O-])c2csc3ccccc23)CC1,–,6.05
CN1CCN(c2cccc(CNc3nn4c(=O)c5ccccc5nc4s3)c2)CC1,–,-14
O=c1c2ccccc2nc2sc(Nc3ccc4c(c3)CNC4)nn12,–,9.1
O=C(Nc1ccc2ccccc2c1)Nc1nnc(-c2ccncc2)s1,–,1.15
Cc1ccc(NS(=O)(=O)c2cc3c(cc2N(C)C)NC(=O)CC3)cc1C,–,2.77
CCc1ccc(NC(=O)c2cnn3c(C)cc(C)nc23)cc1,–,-4.12

Structure (SMILES),Potency,"activity change, negative = inhibition [%]"
CC(C)(C)OC(=O)N1CCN(c2ccc(NCc3ccnc(-c4ccc(C#N)cc4)n3)cc2)CC1,–,-3.93
O=C(/C=C/c1ccc([N+](=O)[O-])o1)Nc1cccc([S+](=O)([O-])Nc2ccccc2F)c1,inactive,–
COc1ccc(-c2ccc3ncnc(N(C)Cc4csc(C)n4)c3c2)cc1OC,–,-1.4
Cc1cc(C)nc(NC(=S)N2CCN(c3nc(C)cnc3C)CC2)c1,–,1.5
O=C1CCCC2=C1C(c1[nH]ncc1Cl)NC(=NCc1ccoc1)N2 (stereo not given),–,-1.95
Cc1ccc(-c2no[n+]([O-])c2C#N)cc1,–,-1.59
CN1CCOc2ccc(S(=O)(=O)N3CCN(S(=O)(=O)c4c(F)cccc4F)CC3)cc21,–,10.4
O=C(NCc1cccnc1)C1CCN(S(=O)(=O)c2cccs2)CC1,–,6.96
c1nc(NCc2ccc3c(c2)OCO3)c2cc(-c3ccc4c(c3)OCCO4)ccc2n1,–,-4.21
Cc1nc(C)c(-c2ccc3ncnc(N(C)Cc4sccc4C)c3c2)s1,–,-3.39
COc1ccc(C2=Nn3c(nnc3-c3cccc(OC)c3OC)SC2)c(OC)c1,–,1.79
CC(=O)c1ccc(N2CCN(C(=O)c3ccc4c(c3)CC(=O)N4)CC2)cc1,–,-3.07
c1nc(NCCc2cnc[nH]2)c2cc(-c3ccoc3)ccc2n1,–,8.29
Cc1ccc(NS(=O)(=O)c2ccc3ccccc3c2)cc1C,–,6.68
COc1ccc(C2c3ccc4ccccc4c3Oc3ncn(CCN4CCOCC4)c(=N)c32)cc1OC (stereo not given),–,3.12
CC(C)(C)OC(=O)NC1CCN(c2nc(-c3ccc(Br)cc3)cs2)CC1,–,2.46
O=C(Nc1ccc(Cl)c([N+](=O)[O-])c1)Nc1cccc(-c2ccncc2)n1,–,1.84
CC(=O)Nc1sc2c(c1Br)CCNC2,–,0.502
Cc1c(Cl)cccc1NS(=O)(=O)c1cc2c(cc1Cl)CCC(=O)N2,–,2.2
Cc1cc(C)nc(NC(=S)N2CCN(c3cc(Br)cc(C(F)(F)F)c3)CC2)c1,–,-14.1
